# Bioassay records from PubChem.
# Only some compounds are listed: those with a hit (about 1.3% of all), similar ones and a draw of the others.
# HTT promoter inh – HTT promoter inhibition; actives 0.93% (n = 48,000); AID 1508623; HEK293 HTT promoter firefly luciferase reporter, 24 h; Potency, µM (doses to about 57.5 µM), without a hit: at the highest dose activity change, negative = inhibition, actives largely listed as inhibitors; also: nearly all actives have a fitted effect of over 50% in size
#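 Firefly luciferase signal from promoter-reporter HEK293 cells was scaled between vehicle (0%) and zero RLU (-100%). Compounds were tested at final concentrations of up to 57.5 uM over 24 h at 37 degrees C. PTC124 at 50 uM final served as control inhibitor.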
# HTT-AS act – activates huntingtin-antisense promoter activity | HEK293 HTT-AS promoter firefly luciferase reporter, 24 h; response scale: percent change from vehicle, -100% = no light | Potency, µM (doses to about 57.5 µM), for the others: at the highest dose activity change, positive = activation, actives largely listed as activators | actives 0.24% (n = 48,000) | AID 1508624; also: nearly all actives have a fitted effect of over 55% in size
#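 Firefly luciferase readout (Dual-Glo, 10 min RT) after 24 h, 37 °C compound exposure (final up to 57.5 uM) of HEK293 reporter cells cultured 24 h beforehand; PTC124 at 50 uM final as control inhibitor; activity scaled vehicle 0%, zero RLU -100%.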
# GALC G270D act – enhancers of human galactocerebrosidase G270D mutant activity in cells. AID 1159614. Potency, µM (series often up to 57.5 µM), actives largely listed as activators. P54803. 145M-Twi-hGALC-G270D cells (Twitcher mouse brain line with human GALC G270D), HMU-beta-Gal fluorescence, 48 h. actives 0.1% (n = 45,000); also: 0% is about no effect; nearly all actives have a fitted effect of over 65% in size
# Target sequence (P54803 whole entry G286D): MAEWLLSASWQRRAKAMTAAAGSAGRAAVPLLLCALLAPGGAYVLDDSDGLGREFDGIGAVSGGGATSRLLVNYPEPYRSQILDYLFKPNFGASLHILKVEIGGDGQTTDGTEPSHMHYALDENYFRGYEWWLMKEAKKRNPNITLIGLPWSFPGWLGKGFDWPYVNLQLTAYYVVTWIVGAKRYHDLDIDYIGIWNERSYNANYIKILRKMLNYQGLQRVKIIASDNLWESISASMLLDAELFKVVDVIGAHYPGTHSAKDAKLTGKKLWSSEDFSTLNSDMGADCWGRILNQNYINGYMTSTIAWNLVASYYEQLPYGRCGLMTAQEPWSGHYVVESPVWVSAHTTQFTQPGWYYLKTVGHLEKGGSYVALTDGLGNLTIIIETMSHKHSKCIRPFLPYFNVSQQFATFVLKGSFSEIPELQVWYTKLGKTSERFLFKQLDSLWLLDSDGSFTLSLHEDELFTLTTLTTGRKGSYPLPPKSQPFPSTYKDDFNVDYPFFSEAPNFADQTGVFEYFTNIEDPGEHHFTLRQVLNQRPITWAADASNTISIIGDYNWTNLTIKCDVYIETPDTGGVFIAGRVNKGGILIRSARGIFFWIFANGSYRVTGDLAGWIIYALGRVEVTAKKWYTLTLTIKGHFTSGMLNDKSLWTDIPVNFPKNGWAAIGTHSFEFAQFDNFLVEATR
#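 Live 145M-Twi cells (Twitcher mouse brain-derived, GALC-null) stably expressing human GALC-G270D, with a wild-type GALC line, were compound-treated. Residual GALC activity was then read as fluorescence from 0.1 mM final HMU-β-gal at pH 5.2; higher signal means activation.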
# * = called active by the depositor; i = inactive; ? = inconclusive; / = no result shown; [ ] = remark or other dose. Calls follow the shape of the dose curve; as a rule, active = well fitted curve in the direction sought with a large enough effect; inconclusive = small, poorly fitted or top-dose-only effect, or another doubt; inactive = no such curve, though single readings can be large; an effect the other way counts as inactive or inconclusive. Potency is read from the fitted curve at half-maximal effect.
SMILES,HTT promoter inh,HTT-AS act,GALC G270D act
Cc1cc(C)cc(NS(=O)(=O)c2ccc(-n3cccn3)cc2)c1,?,-35%,i
COc1cc(OC)cc(-c2cc3nc(C)c(CCC(=O)Nc4ccccc4OC)c(C)n3n2)c1,?,-83%,i
Cc1ccc(NC(=O)c2ccc(F)c(S(=O)(=O)N3CCc4ccccc4C3)c2)cc1F,?,-28%,i
CN1CCc2c(n(Cc3ccc(C(=O)NO)cc3)c3ccccc23)C1,?,-13%,/
Cc1cnc(-c2cc(N3CCN(C(=O)CCS(C)(=O)=O)CC3)ncc2Cl)c(C)c1,-9%,-20%,/
Cc1ccc(S(=O)(=O)N2CCCc3cc(NS(=O)(=O)c4ccc(F)c(C)c4)ccc32)cc1,25µM*,-45%,i
Nc1nc(=O)n([C@H]2C[C@H](O)[C@@H](CO)O2)cc1F,-12%,-8%,/
COc1ccc(-c2cc3ccc(O)c(CN4CCCC(C)C4)c3oc2=O)cc1OC (stereo not given),5%,-1%,22µM*
CN(C)C1CCN(C(=O)c2ccc(NC(=O)Nc3nc(N4CCOCC4)nc(N4CCOCC4)n3)cc2)CC1,?,-37%,/
CCOCCCn1c(=N)c(C(=O)NCC2CCCO2)cc2c(=O)n3cc(C)ccc3nc21 (stereo not given),-2%,5%,i
COc1ccc(NS(=O)(=O)c2ccc3c(c2)CCCN3C(=O)C2CCC2)cc1OC,1.8µM*,-29%,i
CCc1ccccc1NC(=O)Nc1nnc(N2CCCC2)s1,-13%,9%,i
CCCc1nnc(NC(=O)Nc2ccccc2Cl)s1,48%,3.5µM*,i
COc1ccc(-c2c(C)c3ccc(O)c(CN4CCCC(C)C4)c3oc2=O)cc1OC (stereo not given),-30%,-21%,20µM*
COc1ccc(-c2c(C)c3ccc(O)c(CN4CCCCC4)c3oc2=O)cc1OC,-14%,-9%,i
Nc1ccc2c(c1)CN1C(=O)c3ccccc3C1=N2,-27%[25.2 µM],-52%[25.1 µM],i
Cc1ccccc1Cn1c(SCc2ccc(C(=O)N3CCCCC3)cc2)nc2ccncc21,?,-13%,i
COc1ccccc1CNC(=O)CCc1c(C)nc2cc(-c3ccc(Cl)cc3)nn2c1C,4µM*,-69%,i
Clc1cccc(-n2ncc3c(NCCCn4ccnc4)ncnc32)c1,31%,14µM*,i
Cc1oc(-c2ccc(C(=O)N(C)Cc3ccccc3)cc2)nc1CN1CCc2ccccc21,8.9µM*,-52%,i
CCc1ccc(NC(=O)Cn2c(=O)oc3cc(S(=O)(=O)N4CCCCCC4)ccc32)cc1,?,-49%,i
CCc1cccc(NS(=O)(=O)c2ccc(-n3cccn3)cc2)c1,35µM*,-40%,i
COC(=O)[C@H]1[C@H]2C[C@@H]3c4[nH]c5cc(OC)ccc5c4CCN3C[C@H]2C[C@@H](OC(=O)/C=C/c2ccc(O)c(OC)c2)[C@@H]1OC,-30%,-40%,i
COc1cc(C2CC(=O)N(Cc3ccc(F)cc3)c3ccccc3S2)cc(OC)c1OC (stereo not given),14µM*,-62%,i
O=c1[nH]c2ccccc2c(=O)n1CCCl,10%,-3%,i
SMILES,HTT promoter inh,HTT-AS act,GALC G270D act
Cc1ccc(NC(=O)c2cc(S(=O)(=O)NCCC3=CCCCC3)ccc2F)cc1F,11µM*,-90%,i
CC(=O)N1CCCc2cc(S(=O)(=O)N3CCCC(C(=O)N4CCN(c5ccccc5F)CC4)C3)ccc21 (stereo not given),10µM*,-34%,i
Nc1nccc(Oc2ccc(NC(=O)c3c[nH]cc(-c4ccc(F)cc4)c3=O)cc2F)c1Cl,?,-41%,/
CC(C)c1noc(N2CCC(COc3ccc(-c4ccc(S(C)(=O)=O)cc4)nc3)CC2)n1,-16%,-18%,/
CN(C)c1ccc2cc(C(=O)N[C@@H](CCCN=C(N)CCl)C(=O)NCc3ccccc3)ccc2c1,-10%,-9%,/
Cc1cc(OCCCS(C)(=O)=O)cc(C)c1-c1cccc(COc2ccc3c(c2)OC[C@H]3CC(=O)O)c1,-34%,-28%,/
O=C(c1cc2c(Cl)nc3ccccc3c2s1)N1CCCCC1,3%,21%,i
Cc1ccccc1Nc1c(-c2c(F)cccc2Cl)nc2ccc(Br)cn12,-23%,-3%,i
Cc1cccc(N2CCN(C(=O)c3cc4c(=O)[nH]c5ccc(C)cc5c4s3)CC2C)c1 (stereo not given),13µM*,-68%,i
CCOC(=O)c1cc(C)n(CC2CCC(C(=O)Nc3cccc(Cl)c3)CC2)c1C (stereo not given),?,-17%,i
CCOc1cc2c(c(F)c1OCC)C(=N)N(CC(=O)c1cc(N3CCOCC3)c(OC)c(C(C)(C)C)c1)C2,?,-31%,/
COc1ccc(C2CC(=O)N(Cc3ccc(F)cc3)c3ccccc3S2)cc1OC (stereo not given),-8%,-15%,i
C[C@@H](N)c1ccc(C(=O)Nc2ccnc3[nH]ccc23)cc1,-22%,1%,/
Nc1cccc(-c2cc3c(Oc4cccc(O)c4)ncnc3[nH]2)c1,?,-21%,/
O=C(Cc1ccccc1)Nc1cccc(-c2cn3cccnc3n2)c1,53%,11µM*,i
CC(C)c1ccc(Nc2c(-c3ccccn3)nc3ccccn23)cc1,25µM*,-67%,i
Cc1cc(C)cc(NC(=O)c2cc(S(=O)(=O)NCCC3=CCCCC3)ccc2F)c1,-14%,-22%,i
Cc1ccc(-n2ncc3c(NCCCn4ccnc4)ncnc32)cc1C,13%,19%,i
C=C(C)[C@@H]1CC[C@]2(C)CC[C@]3(C)[C@H](CC[C@@H]4[C@@]5(C)CC[C@H](O)C(C)(C)[C@H]5CC[C@]43C)[C@@H]12,-10%,-2%,/
COc1ccc(NS(=O)(=O)c2cc(Br)cc3c2N(C(=O)C2CC2)CC3)cc1OC,5.6µM*,-44%,i
Cc1ccc(NS(=O)(=O)c2ccc3c(c2)CCCN3C(=O)C2CCC2)c(C)c1,?,-13%,i
COc1ccc(-c2cc3ccc(O)c(CN4CCCC(C)C4)c3oc2=O)cc1 (stereo not given),-22%,-20%,i
COC(=O)c1ccc(NS(=O)(=O)c2ccc(-n3cccn3)cc2)cc1,-17%,-18%,i
O=c1cc(N2CCOCC2)oc2c(-c3cccc4c3sc3ccccc34)cccc12,-11%,-15%,/
Fc1ccc(Nc2c(-c3ccccn3)nc3ccc(Cl)cn23)cc1,3%,-7%,i
SMILES,HTT promoter inh,HTT-AS act,GALC G270D act
Cc1ccn2c(Nc3ccccc3C)c(-c3ccccn3)nc2c1,?,-46%,i
Cc1ccc(NC(=O)C2CCCN(S(=O)(=O)c3c(C)n[nH]c3C)C2)cc1Cl (stereo not given),?,-44%,i
Fc1ccc(-n2ncc3c(NCCCn4ccnc4)ncnc32)cc1,17%,2.8µM*,i
COc1cc(OC)cc(-c2cc3nc(C)c(CCC(=O)NCc4ccc(Cl)cc4)c(C)n3n2)c1,5µM*,-86%,i
COc1ccccc1CNC(=O)CCc1c(C)nc2cc(-c3ccccc3OC)nn2c1C,?,-37%,i
O=c1[nH]c2ccc(NCc3ccc(-c4ccccc4F)o3)cc2[nH]1,28µM*,-60%,i
O=C(CCn1cnc2onc(-c3ccc(F)cc3)c2c1=O)Nc1cccc(C(F)(F)F)c1,?,-59%,i
